Compound activity as filed in PubChem.
MITF inh: MITF inhibitors, primary screen, biochemical, AlphaScreen, human; Microphthalmia-associated transcription factor (Homo sapiens), O75030; AlphaScreen MITF homodimerization, bead proximity signal; inhibition, % at 2.6 µM; hit rate 0.91% among 650,000; AID 1259374, 2018; in the data active means inhibition above about 50%;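 further: 0% = vehicle wells with protein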
GPR151 ag: activators of human GPR151, primary screen, cell-based, PathHunter beta-arrestin, luminescence. G-protein coupled receptor 151 (Homo sapiens), Q8TDV0. PathHunter beta-arrestin GPR151 cells. activation, % at 11.2 µM. hit rate 1% among 650,000. AID 1508602, 2020; in the data active means activation above about 4.9%;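 further: 0% = median of compound wells and 100% = cells with positive control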
Target sequence (Q8TDV0 whole entry, looked up): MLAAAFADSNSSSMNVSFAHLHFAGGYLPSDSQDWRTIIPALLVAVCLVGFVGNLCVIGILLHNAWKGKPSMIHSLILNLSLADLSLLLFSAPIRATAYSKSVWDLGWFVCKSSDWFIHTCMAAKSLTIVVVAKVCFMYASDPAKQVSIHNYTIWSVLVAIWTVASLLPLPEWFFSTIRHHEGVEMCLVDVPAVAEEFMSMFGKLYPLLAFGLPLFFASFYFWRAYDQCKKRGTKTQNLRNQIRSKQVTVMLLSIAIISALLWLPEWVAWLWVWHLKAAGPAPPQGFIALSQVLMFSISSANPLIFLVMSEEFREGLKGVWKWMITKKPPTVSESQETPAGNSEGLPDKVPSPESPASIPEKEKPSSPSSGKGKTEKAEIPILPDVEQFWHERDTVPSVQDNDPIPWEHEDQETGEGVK
FBW7 act: FBW7 E3 ligase activators, primary screen, biochemical, AlphaScreen, human. F-box/WD repeat-containing protein 7 (Homo sapiens), Q969H0. AlphaScreen FBW7–phospho-cyclin E peptide binding, activator screen. normalized activity (activation), % at 26.1 µM. hit rate 0.13% among 650,000. AID 1259310, 2017; in the data active means normalized activity above about 1.9%;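 further: purified mutant Fbw7 with reduced substrate affinity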
TEAD-YAP block: TEAD-YAP interaction inhibition, primary screen, TEAD-YAP interaction inhibitor project, luminescence, HEK-TIYL cells; TEAD-Gal4/YAP UAS-luciferase luminescence; inhibition, % at 9.12 µM; hit rate 1.4% among 640,000; AID 1259422, 2018; in the data active means inhibition above about 32%;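 further: 0% = median of test compound wells and 100% = reference inhibitor wells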
GPR151 confirm: GPR151 activators, triplicate retest, confirmation, cell-based, PathHunter beta-arrestin, luminescence | activation, % at 11.2 µM | shares compounds with GPR151 ag | GPR151 PathHunter beta-arrestin cells, 90 min; % of EA-reagent control over plate median | 6,700 tested, under 10 active;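 active means mean percent activation across replicates above the confirmation screen cutoff of 4.91%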
GPR119 counter: GPR119 activators in beta-arrestin cells, counter-screen for GPR151 activator project, cell-based, PathHunter beta-arrestin, luminescence, triplicate; shares compounds with GPR151 ag; 90 min; 0 = compound-well median, 100 = enzyme-acceptor control; activation, % at 11.2 µM; hit rate 0.3% among 6,700;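 active means mean percent activation in the counterscreen above 29.09%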;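 further: counterscreen on off-target GPR119 to flag nonselective hits from the GPR151 activator screen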
Active calls of the source: *; nt = no result shown; ! = not confirmed by another sample. A selection: hits, their analogues and other compounds. The true share with any hit is near 3.4%.

SMILES | MITF inh | GPR151 ag | FBW7 act | TEAD-YAP block | GPR151 confirm | GPR119 counter
O=C(O)c1ccc(NC(=O)c2cccc(S(=O)(=O)Nc3cccc(F)c3)c2)cc1 | -3 | 8.7* | 0 | 0 | 0 | 4
COc1ccc(C2CC(C(F)(F)F)n3nc(C(=O)Nc4cccc(O)c4)cc3N2)cc1 (stereo unspecified) | 14 | 5.8* | 0 | 2 | 0 | 12
COc1ccc(S(=O)(=O)Nc2ccc(I)cc2C)cc1C | -11 | 1 | 0 | -6 | nt | nt
CCOc1ccc(N2CCn3c2nnc(C(=O)NCc2ccc(Cl)cc2)c3=O)cc1 | 4 | 5.0* | 0 | 0 | 0 | -11
CCC(Sc1nc2ccccc2c(=O)n1CCc1ccc(OC)c(OC)c1)C(=O)N(CC)CC (stereo unspecified) | 19 | 6.0* | 1 | 5 | 1 | 9
CCC(=O)OC1(C)C(=O)C=C2C=C(c3ccc(C#N)cc3)OC=C2C1=O (stereo unspecified) | -18 | 5.0* | 0 | nt | 1 | 6
Cc1cc(C)n2c(SCCO)nnc2n1 | 8 | 5.6* | 0 | 10 | 0 | -6
O=C(Nc1ccc2oc(-c3ccccc3Br)nc2c1)c1ccc(Cl)cc1 | -11 | 1 | 0 | 9 | nt | nt
COc1ccc(C2=NN3C(C2)c2cccc(OC)c2OC3c2ccc(OC)cc2)cc1 (stereo unspecified) | -3 | -1 | 0 | -59 | nt | nt
CCCCC(=O)N(CCn1cccn1)c1nc2c(F)cccc2s1 | -2 | 0 | 0 | 0 | nt | nt
CC(C)C(NC(=O)CN(c1ccc(Br)cc1)S(C)(=O)=O)C(C)C | 3 | 1 | 0 | 3 | nt | nt
Cc1ccccc1CN1CCN(Cc2ccn[nH]2)CC1CCO (stereo unspecified) | 9 | 6.0* | 0 | -5 | -1 | -8
O=C(N/N=C\c1ccccc1F)c1cnccn1 | 10 | -1 | 0 | -30 | nt | nt
CC(C)(CO)NCc1ccc(Br)cc1 | -21 | 5.3* | 0 | 7 | -1 | -7
COc1cc(Nc2nccn3c(-c4ccc(Cl)cc4)cnc23)cc(OC)c1OC | 15 | -1 | 1 | 17 | nt | nt
CC1CCCN(C(=O)Cn2nc(Cc3cccnc3)c3ccccc3c2=O)C1 (stereo unspecified) | 3 | 0 | 0 | 3 | nt | nt
CCOC(=O)C1=C(C)N=C2SC(C)C(=O)N2C1c1ccccc1[N+](=O)[O-] (stereo unspecified) | 11 | -1 | 0 | 14 | nt | nt
COc1cccc(CC(=O)Nc2ccc3ccccc3c2)c1 | -1 | -2 | 0 | 7 | nt | nt
CCNc1nc(Nc2ccccc2)c2cnn(C)c2n1 | 4 | 0 | 0 | 3 | nt | nt
CCOc1ccc(N(CC(=O)NC(C)(C)C)S(=O)(=O)c2ccc(SC)cc2)cc1 | 3 | 22* | 0 | 13 | 0 | -4
Cc1ccc(NS(=O)(=O)c2ccc(NC(=O)CCCOc3ccccc3)cc2)cc1 | 10 | 6.7* | 0 | -10 | 1 | 4
CC(C)c1ccc(NC(=O)CSc2nc3[nH]ncc3c(=O)n2-c2ccc(Cl)cc2)cc1 | 5 | 0 | 0 | 21 | nt | nt
CCC[C@@H]1NC(=O)[C@@H]2C[C@H](NCc3cc(C)ccc3F)CN2C1=O | -2 | 9.4* | 0 | -7 | 2 | 11
COc1cc(Nc2cc(-c3ccc(C(N)=O)cc3)nc(N)n2)cc(OC)c1OC | 6 | 12* | 0 | -3 | 2 | -3
O=c1c2c3c(sc2[nH]c(=S)n1-c1ccccc1)CN(Cc1ccccc1)CC3 | 2 | 5.3* | 0 | 9 | 0 | -6
SMILES | MITF inh | GPR151 ag | FBW7 act | TEAD-YAP block | GPR151 confirm | GPR119 counter
CCOC(=O)c1nn(Cc2ccncc2)c2c1CN(Cc1cn(C)nc1C)CC2 | 3 | 3 | 1 | 8 | nt | nt
CC(NC(=O)C(=O)NCc1ccc(Cl)cc1)C(c1cccs1)N1CCOCC1 (stereo unspecified) | 11 | 0 | 0 | -6 | nt | nt
COc1ccccc1N1CCN(Cc2cc([N+](=O)[O-])c(O)c3ncccc23)CC1 | 28 | -1 | -1 | 6 | nt | nt
O=C1C2ON(c3ccc(Cl)cc3)C(c3ccc(F)cc3)C2C(=O)N1c1ccc([N+](=O)[O-])cc1 (stereo unspecified) | 7 | 0 | 0 | -1 | nt | nt
COc1ccc(NC(=O)c2ccc(Br)s2)cc1OC | 0 | 8.8* | 0 | -29 | 0 | 9
CC(=O)Nc1cnn(-c2ccc(C(=O)N(C)Cc3ccc(Oc4ccccc4)cc3)cc2)c1 | 6 | 8.4* | 0 | 11 | 1 | 28
Cc1cc(=O)[nH]c(-n2[nH]c(C)c(Cc3ccccc3)c2=O)n1 | 15 | -1 | 0 | 2 | nt | nt
Nc1c(Br)cc(Br)cc1CNC1CCC(O)CC1 (stereo unspecified) | -14 | 5.7*! | 0 | -1 | 0 | 7
CCOc1cc(S(=O)(=O)n2ccnc2)ccc1Br | -5 | -1 | 0 | 11 | nt | nt
COCCn1c(SCC(=O)N2CC(=O)Nc3ccccc32)nnc1-c1ccoc1C | 0 | 7.6* | 0 | -14 | 1 | 5
O=C(Nc1nc2ccccc2[nH]1)c1ccc(Br)cc1 | 21 | 8.0* | 0 | 25 | -4 | -18
CCn1c(C2COc3ccccc3O2)nc2ccc(-c3ccncc3)cc21 (stereo unspecified) | 24 | -1 | 0 | -15 | nt | nt
Cc1ccc(C)c(CSc2nc(=O)n3cc(C)ccc3n2)c1 | -13 | -1 | 0 | 2 | nt | nt
CCOc1ccc(C(=O)NCc2cn3ccc(C)cc3n2)cc1 | -2 | 1 | 0 | -4 | nt | nt
COCCNC(=O)/C(C#N)=C/c1c(Oc2ccc(OC)cc2)nc2c(C)cccn2c1=O | 7 | 0 | 0 | 10 | nt | nt
O=C(CNS(=O)(=O)c1ccc(F)c(F)c1F)NCc1ccc2c(c1)OCO2 | 4 | 0 | 0 | -2 | nt | nt
Nn1c(O)c(C2=c3cc(F)ccc3=NC2=O)sc1=S | 3 | 6.0* | 0 | 8 | 0 | -11
COc1cc(Nc2nc(NCCN3CCOCC3)c3ncn(CCN4CCCC4=O)c3n2)cc(OC)c1OC | 17 | 5.7* | 0 | 0 | 2 | 4
Nc1c(-c2nc(-c3ccc4c(c3)OCO4)no2)nnn1CC(=O)Nc1ccc(Cl)cc1 | 7 | -1 | 0 | 3 | nt | nt
